Pf Dd2 growth: inhibitors of Plasmodium falciparum Dd2 growth. P. falciparum Dd2 growth, SYBR Green, 72 h. Potency, µM (top dose mostly 28.9 µM), without a hit: at the top dose activity, negative = inhibition, hits mostly inhibitors. 120,000 compounds, 4.3% hits. AID 1347417; active = well fitted inhibition curve with a large enough effect;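 note: plate controls were DMSO vehicle for no effect and reference drug for full effect; nearly all actives have a fitted effect of over 65% in size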
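Readout: SYBR Green fluorescence, 485 nm excitation, 535 nm emission, after ~16 h lysis at 37C. Before that, Dd2-infected red cells (2.5% hematocrit) grew 72 h with compound, 29 uM top final concentration.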
* marks the source's active call; other numbers are inactive results; i = inactive; [ ] = another dose, or the depositor's remark. This is one part of a sample in which hits are shown more often than they occur. Potency is the fitted concentration of half-maximal effect.

SMILES	Pf Dd2 growth
O=C(Cc1ccc(N(Cc2ccccc2)C(=O)c2ccco2)cc1)N1CCOCC1	i
COc1ccc(CCNc2nc(SCc3cccc(F)c3)nc3ccccc23)cc1OC	-18%
C#C[C@H]1CN2CC[C@H]1C[C@@H]2CNS(=O)(=O)c1cccs1	8.9µM*
O=C(Cc1c(F)cccc1Cl)N1CCCN(c2cc(-c3ccccc3)[nH]n2)CC1	i
CCOCc1cc(CN2CCN(c3ccccc3OC)CC2)c(O)c2ncccc12	2µM*
CCn1nccc1C(=O)N1CC(c2nc(CCOCC3CC3)no2)C1	0%
Cc1cncc(-c2ccc(S(N)(=O)=O)cc2F)c1	2%
O=C(CC1CCCN(c2cnn(CC3CC3)c(=O)c2)C1)NCCN1CCCCC1 (stereo not given)	-4%
COc1ccc(Cc2nc3nccc(-c4cccc(OC)c4)n3n2)cc1	i
Cn1nc(-c2ccc3ccccc3c2)cc1[C@H]1CN2CC[C@H]1C[C@@H]2COC(=O)Nc1cccc(C(F)(F)F)c1	21%
Cn1nc(-c2ccc3ccccc3c2)cc1[C@H]1CN2CC[C@H]1C[C@@H]2CNC(=O)COc1ccccc1	-13%
COCC1CN(C(C)=O)CC12CCN(C(=O)c1ccc(C)cc1C)CC2 (stereo not given)	16%
CC(C)[C@H]1CN(CCC(=O)O)C[C@@H]1NC(=O)CCC1CCCC1	-9%
COc1ccc2c(c1)C1(CCN(S(=O)(=O)c3ccc4c(c3)CC(=O)N4C)C1)C(=O)N2C (stereo not given)	2.5µM*
COc1ccc(C(C)=O)cc1CSc1nc(NCc2ccc(Cl)cc2)c2ccccc2n1	i
O=C(c1noc(-c2ccc(F)cc2)n1)N1CCN(c2ccc(Cl)cc2)CC1	47%
CCC(CO)Nc1ncnc2c1CN(C1CCCNC1)C(=O)CN2C (stereo not given)	19%
CN1CCCCCCN(S(=O)(=O)c2cccc(F)c2)[C@H]2CCC[C@H]2C1=O	2.5µM*
COc1ccc(-c2nn(-c3ccccc3C)cc2CN(C)Cc2cn(C)nc2C)cc1F	i
O=C(c1ccoc1)N1C[C@H]2OC(=O)N(CCCN3CCOCC3)[C@H]2C1	-1%
CSCC(=O)N1CC[C@H](NC(=O)NC(C)C)[C@H]1C(=O)N(C)CC(N)=O	-9%[44.1 µM]
Fc1ccc(CN2Cc3[nH]cnc3C[C@H]2c2nc(-c3ccc(Cl)cc3)no2)cc1	-2%[44.1 µM]
COc1ccc(NC(=O)c2c(C)oc3ccc(O)c(CN4CCCCCC4)c23)cc1	2.8µM*
COc1ccc(CN2CCCCC23Cc2ccccc2CN(C(C)=O)C3)cc1 (stereo not given)	25%
Cc1nccn1-c1ccc(CNC(=O)C(c2ccccc2F)N(C)C)cc1 (stereo not given)	-11%
SMILES	Pf Dd2 growth
COc1ccc([C@@H]2CN(C(=O)CN3C(=O)CNC3=O)C[C@H]2NC(C)=O)cc1	-11%
COc1cc(C(=O)NC2CCCc3c2[nH]c2c(Cl)cccc32)cc(OC)c1OC (stereo not given)	1µM*
Clc1ccccc1C1Cn2cnc(-c3nc(-c4ccncc4)no3)c2CO1 (stereo not given)	5.6µM*
Cc1ccc(-c2cc(C(=O)N3CCN(S(=O)(=O)c4ccc(Br)s4)CC3)[nH]n2)c(C)c1	13µM*
CSCC(=O)N1C[C@@H]2C[C@H](C1)c1c(-c3ccc(SC)cc3)ccc(=O)n1C2	-7%[44.1 µM]
O=C([C@@H]1C[C@H](F)CN1S(=O)(=O)c1ccc(F)c(F)c1)N1CCCCC1	-16%
CNC(=O)[C@H]1C[C@H](Oc2ccccc2)CN1C(=O)Cc1ccccc1F	12%
C=C[C@H]1CN2CC[C@H]1C[C@@H]2CNC(=O)c1ccc2c(c1)OCO2	-4%[44.1 µM]
CN(C)CCC(=O)N1Cc2ccccc2CC2(CCCCN2CC2CCOCC2)C1 (stereo not given)	-30%
O=C(CN1CCCC1=O)NC1CCN(Cc2ccccc2)CC1	-24%
COc1ccc(C(=O)NCCn2cc(SCc3cc(C)ccc3C)c3ccccc32)cc1	-18%
CCCN1CCNc2cc(Nc3ccccc3)ncc2C1	8.9µM*
CCc1nc2c(c(-c3ccc(Cl)cc3)n1)CCN(Cc1ccc(C(F)(F)F)cc1)CC2	i
O=C(CCc1c[nH]c2ccccc12)Nc1cccc(-c2nnc3n2CCCC3)c1	3.2µM*
C#C[C@H]1CN2CC[C@H]1C[C@@H]2CNS(=O)(=O)Cc1ccccc1	7.1µM*
COc1ccccc1NC(=O)Cn1c(N2CCC(C)CC2)nc(C)cc1=O	-5%
COc1ccc(F)c(CN2CCCC(O)(CN3CCCCC3)C2=O)c1 (stereo not given)	i
O=C(Nc1cc(F)cc(F)c1)N1CCCC2(C1)Nc1cccnc1NC2=NC1CCCC1 (stereo not given)	-16%[5.79 µM]
Cc1noc([C@@H]2CN(Cc3cc(F)cc(F)c3)C[C@H]2CO)n1	6%
Cc1ccc(C(=O)N2CCNC(=O)C2Cc2ccccc2)c(F)c1 (stereo not given)	6%
CN(C)C(=O)C1CN(C(=O)c2ccncc2)CC12CCOCC2 (stereo not given)	7%
O=C1CO[C@H]2CN(Cc3c[nH]c4ccccc34)C[C@H]2N1Cc1ccc(F)cc1	5µM*
COc1cccc([S+](=O)([O-])N2CCn3ncc(C(=O)N4CCOCC4)c3C2)c1	2%
COc1ccccc1NC(=O)NCCCN1CCN(c2ccc(F)cc2)CC1	i
CC(=O)Nc1cccc(C(=O)NCCn2ccn3nc(-c4ccc(F)cc4)cc3c2=O)c1	-1%
SMILES	Pf Dd2 growth
Cc1noc(-c2cn(C3CCN(C(=O)c4ccc(F)cc4)CC3)nn2)n1	i
CC(=O)NCCNC(=O)[C@H]1CN2CCC1C[C@@H]2Cn1cc(CN(C)Cc2ccccc2)nn1 (stereo not given in full)	6%
CC(=O)c1cccc(NC(=O)OC[C@H]2C[C@@H]3CCN2C[C@@H]3c2cc(C3CCCC3)nc(-c3ccncc3)n2)c1	-48%
Cc1cc(NC(=O)CSc2nc3c([nH]c4ccccc43)c(=O)n2-c2ccccc2F)no1	10µM*
CCc1nc2c(c(-c3ccc(OC)cc3)n1)CN([S+](=O)([O-])c1cccc(C(F)(F)F)c1)CC2	-8%
O=C(c1cnc(N2CCOCC2)nc1)N1CCn2nc(C(O)C3CC3)cc2C1 (stereo not given)	9%
CCCNC(=O)C1c2ccccc2C(=O)N(CCOC)C12CCCCC2 (stereo not given)	0%
COc1ccccc1NC(=O)CSc1nc(-c2cccc(Cl)c2)nc2c1Cc1c(CO)cnc(C)c1O2	7%
N#Cc1cccc(CN2CCN(c3nccc(Cl)n3)C(=O)C2)c1	-22%[44.1 µM]
CCNC(=O)N1CCOc2ccc(CN3CCc4ccccc4C3)cc2C1	i
CCCCN(Cc1cccnc1)C(=O)c1cnc(-c2ccc(C)cc2)[nH]c1=O	-21%
CCCCC(=O)N1CCN(C2CCN(CCC(C)C)C2=O)CC1 (stereo not given)	i
COCCOCC1(CNC(=O)COc2ccccc2)C[C@@H](O)[C@@H](O)C1 (stereo not given in full)	-8%[44.1 µM]
O=C(CC1=CCCCC1)N1CCc2nn(CC3CC3)c(=O)n2CC1	14%

From PubChem
